Among the data in PubChem BioAssay (EPA / NIEHS) are outcome and AC50 values, retold here.

Molecules are shown by their SMILES. The source made the active and inactive calls. Rule for the calls: active = hit-call score of the fitted dose curve at least 0.9, where 1 is the maximum; inactive = score below 0.9.

Read-out in this assay: sulfotransferase 2A1 (SULT2A1), SULT2A1 (gene 6822)
The assay is described as follows: LTEA_HepaRG_SULT2A1: Life Technologies and Expression Analysis (LTEA) Assay for sulfotransferase 2A1 (SULT2A1) using HepaRG (AID 2283531). As to conditions: mRNA level, 48 h; actives raise or lower the signal. On the procedure:
LTEA_HepaRG is a cell based, multiplexed-readout assay that uses HepaRG, a human liver cell line, with measurements taken at 48 hours after chemical dosing on a 96-well plate.LTEA_HepaRG_SULT2A1 is one of 102 assay component(s) measured in the LTEA HepaRG cell culture assay. It is a marker of NR mediated transport.Data from the assay component LTEA_HepaRG_SULT2A1 was analyzed into 1 endpoint. This assay endpoint, LTEA_HepaRG_SULT2A1, was analyzed with bidirectional fitting relative to DMSO as the negative control and baseline of activity. Using a type of inducible reporter, measures of mRNA induction for gain or loss-of-signal activity can be used to understand regulation of transcription factor activity. To generalize the intended target to other relatable targets, this assay endpoint is annotated to the transferase intended target family, where the subfamily is sulfotransferase.
A total of 1060 chemcials from the ToxCast library were tested in eight-point concentration-response experiments. Cell culture and cytotoxicity assays were conducted at Thermo Fisher Scientific's Custom Services facility (Madison, WI). A single lot of human HepaRG cells (Thermo Fisher Scientific, Frederick, MD) was used for the cell culture experiments. 96-well format collagen type I coated plates of human HepaRG cells were prepared using established methods. Briefly, cryopreserved HepaRG cells were thawed, plated at a density of approximately 100,000 cells/well in HepaRG Thaw, Plate, and General Purpose media (HPRG770, Thermo Fisher Scientific), and incubated for 48 hours. 0.5% DMSO was selected as vehicle control to balance the requisite need of DMSO in HepaRG cultures to maintain differentiation (for example, baseline metabolism, proportions of hepatocytes vs. cholangiocytes), while enabling further hepatic receptor pathway activation (for example, PXR and CAR) in response to chemical exposure. 48 hours after plating, the culture medium was replaced with HepaRG Serum-Free Incudtion Media. Cells were exposed to each test chemical in duplicate and maintained in CO2 incubators for another 48 hours. Chemical plates were thawed to room temperature and 200x concentrations of treatment groups were prepared. 8-point conentration-reponse curves were made with the highest exposure at 100 uM, followed by half-log dilutions, all in 0.5% DMSO. Each test plate contained variouse controls, induction positive controls (1mM phenobarbital), cytotoxicity positive controls ([…] aflatoxin B1), vehicle controls (0.5% DMSO), and total lysis controls (0.5% DMSO). Cell morphology images were taken using an Essen IncuCyte FLR automated microscope, with six 96-well plates imaged in about 24 minutes. Images were captured and exported and JPEG files. Spent culture media was transfered to black-well plates for the LDH assay, and remaining media was sorted at -80 C for later use. Cells were treated with RLT buffer and frozen until shipped for gene expression analysis. Total RNA was isolated from the cell suspension in 75 uL of Buffer RLT (Qiagen, Germantown, MD 20874) by Quintiles/Expression Analysis (Durham, NC) using a custom isolation procedure. Total RNA from each plate well was transferred to a preamplification plate. Fluidigm's 96.96 Dynamic ArrayTM (Fluidigm, Amsterdam, the Netherlands) technology was used for gene expression analyses by quantitative reverse transcription polymerase chain reaction (qRT-PCR, performed by Quintiles/Expression Analysis, Durham, NC)89. Standard TaqManTM Assays (Applied Biosystems/ThermoFisher Scientific, Foster City, CA) were used to assess the expression of 93 genes selected based on their selectivity and sensitivity to important hepatic receptors known to be modulated by environmental chemicals; importance in human hepatocyte functionality; and hepatotoxicity. […]
For `O=C1c2ccccc2C(=O)N1CCc1noc(-c2ccc(CN3CCCCCC3)s2)n1`, the outcome was inactive.

Turning to `CC(C)(O)c1ccc(CNC(=O)c2cccnc2Oc2ccc3nonc3c2)cc1`, the result was inactive.

In the case of `CN1C(=O)CC[C@H]1c1cccnc1`, the result was inactive.

With `O=C(O)c1ccccc1C(=O)OCc1ccccc1`, the call was inactive.

On to `Cc1oc2c(NC(=O)c3c(Cl)cccc3Cl)cccc2c1C(C)(C)O`, for which the AC50 is 68.1 µM (active).

Take `Cc1ccc(C(C)C)cc1`: the call was inactive.

`O=c1c(-c2ccc(O)cc2)coc2cc(O)cc(O)c12`: the result was inactive.

Consider `Clc1cc(Cl)c2c(c1)N=C1CCCCCN1C2`, for which the outcome was inactive.

With `CC[C@@H]1C[C@H](N(Cc2cc(C(F)(F)F)cc(C(F)(F)F)c2)C(C)=O)c2cc(C(F)(F)F)ccc2N1C(=O)OC(C)C`, the result was inactive.

Regarding `NC(=O)c1nc(-c2cccc(-c3cc(F)ccc3OCC(F)(F)C(F)(F)F)c2)n[nH]1`, the outcome was inactive.

As to `CC/C(=C(/CC)c1ccc(O)cc1)c1ccc(O)cc1`, the AC50 was 93.7 µM (active).

As to `COc1ccc2cc(S(=O)(=O)N[C@H](CC(=O)N[C@H](Cc3ccc(CN4[C@H](C)CCC[C@@H]4C)cc3)C(=O)N(C)C(C)C)c3ccc4c(c3)OCO4)ccc2c1`, the AC50 was 75.2 µM (active).

For the molecule `CN(C)c1ccc(C(=C2C=CC(=[N+](C)C)C=C2)c2ccc(N(C)C)cc2)cc1`, the AC50 is 3.54 µM (active).

For `COCC(C)OCC(C)OCC(C)O` (stereo not given), the outcome was inactive.

As to `OC12N=C(c3ccccc3)SC1Cc1cc(Cl)ccc12` (stereo not given), the AC50 was 14 µM (active).

For `CCCCOC(=O)CC(CC(=O)OCCCC)(OC(C)=O)C(=O)OCCCC`, the result was inactive.

For `CCN(CC)C(=O)c1cc(S(=O)(=O)Cc2ccccc2)c(N2CCC(c3ccccc3)CC2)cc1N(CC)CCN(C)C`, the AC50 was 32.6 µM (active).

`C[C@]12CC[C@@H]3c4ccc(O)cc4CC[C@H]3[C@@H]1CCC2=O`: the molecule was called inactive.

With `O=c1ccc2ccccc2o1`, the molecule was called inactive.

`O=C(O)Cc1cc(I)c(Oc2ccc(O)c(I)c2)c(I)c1`: the AC50 is 79.5 µM (active).

`CCCC(=O)OCCC(C)C`: the molecule was classed as inactive.

As for `Cc1cn([C@H]2C[C@H](N=[N+]=[N-])[C@@H](CO)O2)c(=O)[nH]c1=O`, the result was inactive.

On to `CCCCCCCCCCCC[N+](C)(C)C`, for which the AC50 was 93.5 µM (active).

Take `c1ccc2ccccc2c1`: the result was inactive.

For `CN(C)C(=O)C1(N2CCCCC2)CCN(CC[C@@]2(c3ccc(Cl)c(Cl)c3)CN(C(=O)c3ccccc3)CCO2)CC1`, the AC50 was 23.3 µM (active).

For `CCCCCCCC[Si](OCC)(OCC)OCC`, the outcome was inactive.

Regarding `CC(C)(C)c1csc(-c2cc3cc(OCc4ccccc4CC(=O)O)ccc3o2)n1`, the AC50 was 34 µM (active).

`COc1cccc([C@H](O)C2CCN(CCc3ccc(F)cc3)CC2)c1OC`: the molecule was classed as inactive.

For `c1ccc(C[n+]2cccc3ccccc32)cc1`, the half-maximal activity concentration (AC50) was 32.4 µM (active).

Take `CCCCCCCCCCCO`: the result was inactive.

With `CC(C)(C)c1cc(/C=C2\SC(N)=NC2=O)cc(C(C)(C)C)c1O`, the AC50 was 93.6 µM (active).

`CCCCOC(=O)c1ccc(O)cc1`: the molecule was called inactive.

In the case of `Oc1ccccc1`, the molecule was called inactive.

On to `CCN(Cc1cccnc1)C(=O)c1cccc(Cl)c1[C@]1(C)C(=O)N(Cc2ccc(OC)cc2OC)c2ccc(Cl)cc21`, for which the AC50 is 25.3 µM (active).

Take `Cc1cccc2ccccc12`: the molecule was classed as inactive.

Regarding `Clc1ccccc1C(c1ccccc1)(c1ccccc1)n1ccnc1`, the AC50 is 23.3 µM (active).

As to `CCCCCCCCOc1ccc(C(=O)c2ccccc2)c(O)c1`, the call was inactive.

Take `C[C@]12CC[C@@H]3c4ccc(O)cc4CC[C@H]3[C@@H]1CC[C@H]2O`: the AC50 is 6.71 µM (active).

For `Cc1cc(F)ccc1-c1cc(N2CC[C@@H](O)[C@H]2CO)ncc1N(C)C(=O)C(C)(C)c1cc(C(F)(F)F)cc(C(F)(F)F)c1`, the AC50 is 24.7 µM (active).

As to `Oc1ccc2ccccc2c1`, the molecule was classed as inactive.

As usually defined, the AC50 is the concentration at which the activity in the assay is half-maximal.
